E-sel TNF inh – E-selectin induction blockers in HUVEC – imaging, immunofluorescence, high content, primary screen; HUVEC TNFa-induced E-selectin immunofluorescence; inhibition, % at 2 µM; 120,000 tested, 0.71% active; AID 1246, 2008;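 active = inhibition above the batch mean plus 3 SD, and confirmed as a hit on visual image review, cut at about 43% in these data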;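 note: 0% = TNF-stimulated DMSO wells and 100% = unstimulated control wells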
CYP2C9 inhib – blockers of cytochrome P450 2C9 activity – biochemical, luminescence, ADME assay, primary screen. inhibition, % at 5 µM. 96,000 tested, 20% active. P11712. CYP2C9 Supersomes, luciferin-H conversion;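 active = blocking of liver enzyme CYP2C9 beyond about 50% at 5 µM, limit read from the data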
CYP2C9 activ – human CYP2C9 activators, primary screen, biochemical, luminescence; recombinant CYP2C9, luciferin-H conversion; stronger effect = higher value; factor 1 = untreated enzyme, 0 = blocked; activation factor at 5 µM; 96,000 tested, 1.4% active; AID 1024, 2008;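 active = activation factor of 2 or more for CYP2C9 at a 5 µM dose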;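 note: 0 = sulfaphenazole-blocked wells and 1 = vehicle-only wells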
CYP2C19 inh – blockers of cytochrome P450 2C19 activity – biochemical, luminescence, ADME assay, primary screen. CYP2C19 Supersomes, luciferin-H EGE luminescence, 30 min. 96,000 tested, 21% active. P33261. AID 778, 2007. inhibition, % at 5 µM;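 active = CYP2C19 inhibition above a set limit at 5 µM in the primary screen, cut at about 50% in these data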;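 note: plate controls were negative control wells for no effect and 2.5 mM tranylcypromine positive control for full effect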
Target sequence (P33261 whole entry, looked up): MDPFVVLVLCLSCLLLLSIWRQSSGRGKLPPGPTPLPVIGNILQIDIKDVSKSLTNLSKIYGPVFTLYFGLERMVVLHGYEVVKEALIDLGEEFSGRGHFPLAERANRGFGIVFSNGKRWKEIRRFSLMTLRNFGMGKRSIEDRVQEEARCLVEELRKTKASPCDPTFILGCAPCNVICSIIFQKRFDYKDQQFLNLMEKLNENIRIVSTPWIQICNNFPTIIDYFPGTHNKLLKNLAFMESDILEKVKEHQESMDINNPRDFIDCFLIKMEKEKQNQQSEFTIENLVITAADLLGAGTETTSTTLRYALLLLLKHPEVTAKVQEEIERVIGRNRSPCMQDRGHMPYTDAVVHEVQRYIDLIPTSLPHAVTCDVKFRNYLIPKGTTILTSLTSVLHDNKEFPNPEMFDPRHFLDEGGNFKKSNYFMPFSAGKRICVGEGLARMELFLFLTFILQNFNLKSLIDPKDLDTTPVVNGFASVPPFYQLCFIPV
F-actin modifier – modifiers of F-actin cytoskeleton organization, primary screen, imaging, HUVEC, phalloidin staining, high-content imaging; inhibition, % at 2 µM; HUVEC TNFa F-actin phalloidin imaging; 91,000 tested, 0.18% active;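 active = inhibition above the batch mean plus 3 SD and confirmed as a hit by visual image inspection, cut at about 30% in these data, passing the limit was not always enough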
CYP2C19 activ – human CYP2C19 activators, primary screen, biochemical, luminescence. Cytochrome P450 2C19 (Homo sapiens), P33261. recombinant CYP2C19, luciferin-H EGE luminescence; stronger effect = higher value; 0 = fully inhibited enzyme, 1 = untreated enzyme. activation factor at 5 µM. 96,000 tested, under 10 active. AID 1025, 2008;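 active = activation factor of at least 2 at 5 µM in the primary screen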;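 note: 0 = wells with 2.5 mM tranylcypromine and 1 = vehicle-only wells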
* = called active by the depositor; . = no result given. Shown are actives, neighbours in structure and some others; about 22% of the full set was active somewhere.

SMILES	E-sel TNF inh	CYP2C9 inhib	CYP2C9 activ	CYP2C19 inh	F-actin modifier	CYP2C19 activ
CN(C)S(=O)(=O)Oc1ccccc1C(=O)Nc1cccc(C(F)(F)F)c1	-26	8	0.9	86*	6	0.1
O=C(CCc1nc(-c2ccccc2)no1)NCc1cccnc1	6	51*	0.5	2	13	1
CCOC(=O)c1cnc2c(ccc3ccccc32)c1NCCO	10	.	.	.	9	.
CC(Oc1ccc(NC(=O)c2ccco2)cc1)C(=O)N1c2ccccc2CC1C (stereo not given)	39	51*	0.5	33	-12	0.7
O=C(COC(=O)Cc1cccs1)Nc1ccc(F)c(F)c1F	-7	25	0.8	75*	11	0.3
COc1ccc(SCCc2ccncc2)cc1	0	.	.	.	.	.
COC(=O)NCCOC(=O)N(O)c1ccc(Br)cc1	.	2	1	68*	-18	0.3
Cc1cccc(OCC2=N/C(=C\N(C)C)C(=O)O2)c1	-6	17	0.8	67*	7	0.3
CC(=O)NCCOc1nc(N(C)C)nc(N(C)C)n1	-3	2	1	4	-3	1
CCOC(=O)Cc1csc(NC(=O)CCCN2C(=O)c3ccccc3C2=O)n1	0	53*	0.5	13	16	0.9
Cc1ccc(Nc2nc(N)nc(CN3CCc4ccccc4C3)n2)cc1	7	52*	0.5	55*	-2	0.4
CCCc1nc(N)c(C#N)c(-c2ccco2)c1CC	6	50*	0.5	59*	-24	0.4
Cc1nc(CS(=O)c2ccc(Cl)cc2)cc(N2CCOCC2)n1 (stereo not given)	5	17	0.8	45	-7	0.6
COc1ccccc1CNC(=O)COC(=O)Cc1ccc(Cl)cc1	-6	.	.	.	.	.
CCc1cccc(OCCN2CCCC2)c1	-9	.	.	.	.	.
CCc1cc2cccc(C)c2nc1SCC(=O)c1ccc(NC(C)=O)cc1	5	80*	0.2	3	-5	1
CCc1nnc(NC(=O)CSc2nc3c(c(=O)n2C)SC(C)C3)s1 (stereo not given)	-15	26	0.7	15	.	0.8
Cc1oc(-c2ccccc2)[n+]([O-])c1C	15	6	0.9	1	-2	1
CCCc1ccc(C(=O)N2CCN(c3ccccc3OCC)CC2)cc1	0	76*	0.2	88*	-5	0.1
O=C(NCCc1ccc(Cl)cc1)C1CCN(C(=O)c2sccc2-n2cccc2)CC1	.	52*	0.5	44	.	0.6
CCOC(=O)c1ccccc1NC(=O)CCNC(=O)Cn1cnc2ccccc2c1=O	.	52*	0.5	-3	-24	1
COc1cc(C2/C(=C(/O)c3ccc(OCC(C)C)cc3)C(=O)C(=O)N2CCN(C)C)ccc1O (stereo not given)	16	8	0.9	68*	-4	0.3
O=C1c2ccccc2C(=O)N1CCc1csc(-c2cccc(Cl)c2)n1	-15	2	1	99*	16	0
CC(=O)N(c1ccc(N(C(C)=O)S(=O)(=O)c2cccs2)cc1)S(=O)(=O)c1cccs1	41	73*	0.3	22	-11	0.8
COc1ccc(OC)c(NC(=O)C(=O)N/N=C/c2ccccc2[N+](=O)[O-])c1	21	-119	2.2*	7	-6	0.9
SMILES	E-sel TNF inh	CYP2C9 inhib	CYP2C9 activ	CYP2C19 inh	F-actin modifier	CYP2C19 activ
CCOC(=O)C1CCN(C(=O)Nc2ccc(OC)c(OC)c2)CC1	11	-12	1.1	5	6	0.9
Cc1cc(NC(=O)C2CCCN2C(=O)Nc2c(C)cccc2C)ccc1-n1cnnn1 (stereo not given)	-6	.	.	.	8	.
O=S(=O)(c1ccc(Cl)cc1)N1CCSC1c1ccco1 (stereo not given)	-27	51*	0.5	98*	7	0
O=C1CC(N2CCN(S(=O)(=O)c3cccc(C(F)(F)F)c3)CC2)C(=O)N1Cc1ccccc1 (stereo not given)	-14	-20	1.2	59*	-2	0.4
CCN1C(=O)/C(=C2/Sc3ccc(OC)cc3N2C)SC1=Nc1ccc(C(C)=O)cc1	-2	.	.	.	0	.
O=S(=O)(Nc1ccccc1)c1ccc(F)cc1	-4	72*	0.3	92*	.	0.1
CCn1c(=O)cc(OCC(=O)N2CCN(c3cccc(C(F)(F)F)c3)CC2)c2ccccc21	.	-25	1.2	46	36	0.5
CCOC(=O)c1cc(S(=O)(=O)NC2CCN(C(=O)OCC)CC2)cn1C	.	57*	0.4	31	-11	0.7
O=C(Nc1ccccc1C(=O)O)c1ccccc1	-33	38	0.6	5	.	1
O=C(CCc1nc2ccccc2s1)N1CCN(S(=O)(=O)c2cccs2)CC1	-12	59*	0.4	70*	-12	0.3
CCOC(=O)Cn1cnc2sc(C(=O)OC)c(C)c2c1=O	-19	.	.	.	.	.
COc1cc(C2C(C(=O)OC(C)C)=C(C)Nc3ncnn32)cc(OC)c1OC (stereo not given)	.	78*	0.2	20	.	0.8
CCCOC(=O)Cn1c(=O)c2cc3c(=O)n(CC(=O)OCCC)c(=O)c3cc2c1=O	1	2	1	4	.	1
CCS(=O)(=O)c1ccc(NC(=O)c2ccccc2Cl)c(O)c1	25	53*	0.5	4	10	1
CCCCOCCCNC(=O)c1ccc(OCC)cc1	-4	5	0.9	14	-15	0.9
Nc1nnc(SCC(=O)Nc2cc(C(F)(F)F)ccc2N2CCOCC2)s1	-32	77*	0.2	78*	18	0.2
Cc1ccc2c(C)c(C(=O)N(Cc3cccs3)C3CCS(=O)(=O)C3)oc2c1 (stereo not given)	10	37	0.6	12	.	0.9
O=C(COC(=O)c1ccc(Cl)c(S(=O)(=O)N2CCCC2)c1)NC1CCCCC1	-2	.	.	.	.	.
CCCCCCCCNc1ncnc2ccccc12	6	82*	0.2	79*	13	0.2
O=C(NOC(=O)c1cc(Br)ccc1Cl)c1cccs1	20	-4	1	-6	-12	1.1
